Experimental findings from PubChem BioAssay (EPA / NIEHS) are described below.

Calls of active or inactive are those of the source. Rule for the calls: active = hit-call score of the fitted dose curve at least 0.9, where 1 is the maximum; inactive = score below 0.9.

For orientation: AC50 means the midpoint of the concentration-response curve, whichever way the signal moves.

Conditions in all cases: mRNA level, 48 h; actives raise or lower the signal
Read-out in assay [1]: Tumor necrosis factor receptor superfamily member 6 (Homo sapiens) (UniProt P25445)
In words: LTEA_HepaRG_FAS: Life Technologies and Expression Analysis (LTEA) Assay for Fas cell surface death receptor (FAS) using HepaRG (AID 2283447). The method in brief:
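FAS transcript level was measured by TaqMan qRT-PCR against three housekeeping genes after 48 h chemical exposure. Cells were HepaRG, 0.5% DMSO vehicle, with a top concentration of 100 uM and half-log dilutions over eight points, in duplicate.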

Read-out in assay [2]: Fatty acid synthase (Homo sapiens) (UniProt P49327)
In words: LTEA_HepaRG_FASN: Life Technologies and Expression Analysis (LTEA) Assay for Fatty Acid Synthase (FASN) using HepaRG (AID 2283448). The method in brief: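 In human HepaRG cultures, 48 h chemical exposure (up to 100 uM, 0.5% DMSO) preceded TaqMan qRT-PCR of FASN.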

Read-out in assay [3]: Cyclin D2 (CCND2), CCND2 (gene 894)
Briefly: LTEA_HepaRG_CCND2: Life Technologies and Expression Analysis (LTEA) Assay for Cyclin D2 (CCND2) using HepaRG (AID 2283449). The method in brief:
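CCND2 transcript levels, quantified by qRT-PCR and normalised to three housekeeping genes, were fitted bidirectionally against 0.5% DMSO. HepaRG cultures were dosed 48 h in duplicate with an 8-point half-log series up to 100 uM.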

Read-out in assay [4]: Cyclin Dependent Kinase Inhibitor 1A (CDKN1A), CDKN1A (gene 1026)
In words: LTEA_HepaRG_CDKN1A: Life Technologies and Expression Analysis (LTEA) Assay for Cyclin Dependent Kinase Inhibitor 1A (CDKN1A) using HepaRG (AID 2283450). The method in brief:
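Differentiated HepaRG cells in serum-free induction medium, exposed 48 h in duplicate to eight half-log concentrations up to 100 uM in 0.5% DMSO. mRNA measured by TaqMan qRT-PCR, normalized to ACTB, GAPDH, POLR2A; bidirectional fit versus DMSO.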

Read-out in assay [5]: catalase (CAT), CAT (gene 847)
Briefly: LTEA_HepaRG_CAT: Life Technologies and Expression Analysis (LTEA) Assay for catalase (CAT) using HepaRG (AID 2283452).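 For AC50: TaqMan qRT-PCR signal normalized to ACTB GAPDH and POLR2A housekeeping genes.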 The method in brief:
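Expression of CAT was quantified by TaqMan qRT-PCR with ACTB/GAPDH/POLR2A normalization after 48 h chemical exposure of HepaRG. Eight-point half-log series, top 100 uM, in 0.5% DMSO; gain or loss fitted against vehicle.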

Read-out in assay [6]: flavin-containing dimethylaniline monooxygenases 3 (FMO3), FMO3 (gene 2328)
In words: LTEA_HepaRG_FMO3: Life Technologies and Expression Analysis (LTEA) Assay for flavin-containing dimethylaniline monooxygenases 3 (FMO3) using HepaRG (AID 2283453). The method in brief:
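Eight-point concentration-response in serum-free HepaRG cultures (top 100 uM, 0.5% DMSO, 48 h). Read-out: FMO3 mRNA level normalized to three endogenous control genes, fitted bidirectionally versus vehicle.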

Read-out in assay [7]: Cytochrome P450 (CYP1A1), CYP1A1 (gene 1543)
Briefly: LTEA_HepaRG_CYP1A1: Life Technologies and Expression Analysis (LTEA) Assay for Cytochrome P450 (CYP1A1) using HepaRG (AID 2283454). The method in brief:
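Differentiated human HepaRG cells, after 48 h plating, exposed in duplicate for 48 h in serum-free induction medium to 8 half-log concentrations up to 100 uM in 0.5% DMSO. CYP1A1 mRNA by qRT-PCR, normalized to ACTB/GAPDH/POLR2A; bidirectional fit versus DMSO.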

Read-out in assay [8]: Forkhead box O1 (FOXO1), FOXO1 (gene 2308)
Briefly: LTEA_HepaRG_FOXO1: Life Technologies and Expression Analysis (LTEA) Assay for Forkhead box O1 (FOXO1) using HepaRG (AID 2283456). The method in brief:
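FOXO1 transcript quantified by qRT-PCR after 48 h chemical exposure (top 100 uM, half-log steps, 0.5% DMSO) of HepaRG cells, housekeeping-normalized (ACTB/GAPDH/POLR2A). Changes fitted in both directions relative to vehicle.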

Read-out in assay [9]: growth arrest and DNA damage 45 (GADD45A), GADD45A (gene 1647)
In words: LTEA_HepaRG_GADD45A: Life Technologies and Expression Analysis (LTEA) Assay for growth arrest and DNA damage 45 (GADD45A) using HepaRG (AID 2283458). The method in brief: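 Eight-point concentration-response in HepaRG cells: 48 h chemical exposure, 0.5% DMSO vehicle, top dose 100 uM. Normalized qRT-PCR mRNA readout with bidirectional fitting relative to DMSO.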

Read-out in assay [10]: Forkhead box O3 (FOXO3), FOXO3 (gene 2309)
In words: LTEA_HepaRG_FOXO3: Life Technologies and Expression Analysis (LTEA) Assay for Forkhead box O3 (FOXO3) using HepaRG (AID 2283459). The method in brief: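 FOXO3 transcript measured by qRT-PCR (normalized to ACTB, GAPDH, POLR2A) after 48 h exposure of HepaRG cells in serum-free induction medium. Duplicates, eight half-log concentrations up to 100 uM, 0.5% DMSO; gain or loss fitted against DMSO.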

Read-out in assay [11]: ABC Transporter (ABCB1), ABCB1 (gene 5243)
Briefly: LTEA_HepaRG_ABCB1: Life Technologies and Expression Analysis (LTEA) Assay for ABC Transporter (ABCB1) using HepaRG (AID 2283460). The method in brief: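 ABCB1 transcript level measured by TaqMan qRT-PCR against three housekeeping genes after 48 h chemical exposure of differentiated HepaRG cells. Top concentration 100 uM, half-log steps, eight points, 0.5% DMSO vehicle; bidirectional fit relative to DMSO.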

Read-out in assay [12]: growth arrest and DNA damage 45 (GADD45B), GADD45B (gene 4616)
Briefly: LTEA_HepaRG_GADD45B: Life Technologies and Expression Analysis (LTEA) Assay for growth arrest and DNA damage 45 (GADD45B) using HepaRG (AID 2283461). The method in brief: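 Differentiated human HepaRG cells in serum-free induction medium exposed 48 h in duplicate to eight concentrations, top 100 uM, half-log steps, 0.5% DMSO. GADD45B mRNA by TaqMan qRT-PCR, normalized to ACTB, GAPDH, POLR2A; bidirectional fit versus DMSO.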

Read-out in assay [13]: ABC Transporter (ABCC3), ABCC3 (gene 8714)
Briefly: LTEA_HepaRG_ABCC3: Life Technologies and Expression Analysis (LTEA) Assay for ABC Transporter (ABCC3) using HepaRG (AID 2283462). The method in brief:
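Differentiated human HepaRG cells exposed 48 h in serum-free induction medium, 0.5% DMSO vehicle, 8-point half-log series to 100 uM in duplicate. ABCC3 mRNA by qRT-PCR, normalised to ACTB, GAPDH, POLR2A; bidirectional fit vs DMSO.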

Read-out in assay [14]: ABC Transporter (ABCB11), ABCB11 (gene 8647)
In words: LTEA_HepaRG_ABCB11: Life Technologies and Expression Analysis (LTEA) Assay for ABC Transporter (ABCB11) using HepaRG (AID 2283463). The method in brief: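 ABCB11 transcript levels quantified by TaqMan qRT-PCR against three housekeeping genes after 48 h chemical exposure of HepaRG cultures. Concentrations up to 100 uM in half-log steps, 0.5% DMSO vehicle; both induction and suppression scored.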

Read-out in assay [15]: ABC Transporter (ABCC2), ABCC2 (gene 1244)
Briefly: LTEA_HepaRG_ABCC2: Life Technologies and Expression Analysis (LTEA) Assay for ABC Transporter (ABCC2) using HepaRG (AID 2283464). The method in brief:
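Differentiated HepaRG cells in serum-free induction medium exposed 48 h to eight half-log concentrations up to 100 uM, 0.5% DMSO, in duplicate. ABCC2 mRNA measured by qRT-PCR (TaqMan, Fluidigm), normalized to ACTB, GAPDH and POLR2A. Fitted in both directions against DMSO.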

Read-out in assay [16]: Broad substrate specificity ATP-binding cassette transporter ABCG2 (Homo sapiens) (UniProt Q9UNQ0)
Briefly: LTEA_HepaRG_ABCG2: Life Technologies and Expression Analysis (LTEA) Assay for ABC Transporter (ABCG2) using HepaRG (AID 2283465). The procedure, abridged:
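ABCG2 transcript was quantified by TaqMan qRT-PCR against three housekeeping genes in HepaRG cells. Cells were treated in duplicate for 48 h across an 8-point half-log series up to 100 uM, with 0.5% DMSO vehicle. Gain or loss versus DMSO was fit.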

Read-out in assay [17]: ATP-citrate lyase (ACLY), ACLY (gene 47)
In words: LTEA_HepaRG_ACLY: Life Technologies and Expression Analysis (LTEA) Assay for ATP-citrate lyase (ACLY) using HepaRG (AID 2283466). The procedure, abridged:
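ACLY mRNA quantified by qRT-PCR on Fluidigm arrays against three housekeeping genes, after 48 h chemical treatment of HepaRG cells (top concentration 100 uM, half-log steps, 0.5% DMSO vehicle). Up- or down-regulation fitted relative to DMSO.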

Read-out in assay [18]: CFLAR gene, CFLAR (gene 8837)
In words: LTEA_HepaRG_CFLAR: Life Technologies and Expression Analysis (LTEA) Assay for CFLAR gene using HepaRG (AID 2283455). The procedure, abridged:
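Transcript level by qRT-PCR (normalized to ACTB, GAPDH and POLR2A) after 48 h chemical exposure of HepaRG cells, top concentration 100 uM with half-log steps, 0.5% DMSO vehicle, duplicates; fitted bidirectionally against DMSO baseline.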

Read-out in assay [19]: Cyclin D1 (CCND1), CCND1 (gene 595)
Briefly: LTEA_HepaRG_CCND1: Life Technologies and Expression Analysis (LTEA) Assay for Cyclin D1 (CCND1) using HepaRG (AID 2283451). The procedure, abridged:
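Differentiated HepaRG cells exposed 48 h in serum-free induction medium to eight half-log concentrations from 100 uM top, 0.5% DMSO, duplicates. CCND1 mRNA measured by Fluidigm TaqMan qRT-PCR, normalised to ACTB, GAPDH, POLR2A; bidirectional fit.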

Fatty acid synthase (Homo sapiens), sequence (P49327 whole entry, looked up): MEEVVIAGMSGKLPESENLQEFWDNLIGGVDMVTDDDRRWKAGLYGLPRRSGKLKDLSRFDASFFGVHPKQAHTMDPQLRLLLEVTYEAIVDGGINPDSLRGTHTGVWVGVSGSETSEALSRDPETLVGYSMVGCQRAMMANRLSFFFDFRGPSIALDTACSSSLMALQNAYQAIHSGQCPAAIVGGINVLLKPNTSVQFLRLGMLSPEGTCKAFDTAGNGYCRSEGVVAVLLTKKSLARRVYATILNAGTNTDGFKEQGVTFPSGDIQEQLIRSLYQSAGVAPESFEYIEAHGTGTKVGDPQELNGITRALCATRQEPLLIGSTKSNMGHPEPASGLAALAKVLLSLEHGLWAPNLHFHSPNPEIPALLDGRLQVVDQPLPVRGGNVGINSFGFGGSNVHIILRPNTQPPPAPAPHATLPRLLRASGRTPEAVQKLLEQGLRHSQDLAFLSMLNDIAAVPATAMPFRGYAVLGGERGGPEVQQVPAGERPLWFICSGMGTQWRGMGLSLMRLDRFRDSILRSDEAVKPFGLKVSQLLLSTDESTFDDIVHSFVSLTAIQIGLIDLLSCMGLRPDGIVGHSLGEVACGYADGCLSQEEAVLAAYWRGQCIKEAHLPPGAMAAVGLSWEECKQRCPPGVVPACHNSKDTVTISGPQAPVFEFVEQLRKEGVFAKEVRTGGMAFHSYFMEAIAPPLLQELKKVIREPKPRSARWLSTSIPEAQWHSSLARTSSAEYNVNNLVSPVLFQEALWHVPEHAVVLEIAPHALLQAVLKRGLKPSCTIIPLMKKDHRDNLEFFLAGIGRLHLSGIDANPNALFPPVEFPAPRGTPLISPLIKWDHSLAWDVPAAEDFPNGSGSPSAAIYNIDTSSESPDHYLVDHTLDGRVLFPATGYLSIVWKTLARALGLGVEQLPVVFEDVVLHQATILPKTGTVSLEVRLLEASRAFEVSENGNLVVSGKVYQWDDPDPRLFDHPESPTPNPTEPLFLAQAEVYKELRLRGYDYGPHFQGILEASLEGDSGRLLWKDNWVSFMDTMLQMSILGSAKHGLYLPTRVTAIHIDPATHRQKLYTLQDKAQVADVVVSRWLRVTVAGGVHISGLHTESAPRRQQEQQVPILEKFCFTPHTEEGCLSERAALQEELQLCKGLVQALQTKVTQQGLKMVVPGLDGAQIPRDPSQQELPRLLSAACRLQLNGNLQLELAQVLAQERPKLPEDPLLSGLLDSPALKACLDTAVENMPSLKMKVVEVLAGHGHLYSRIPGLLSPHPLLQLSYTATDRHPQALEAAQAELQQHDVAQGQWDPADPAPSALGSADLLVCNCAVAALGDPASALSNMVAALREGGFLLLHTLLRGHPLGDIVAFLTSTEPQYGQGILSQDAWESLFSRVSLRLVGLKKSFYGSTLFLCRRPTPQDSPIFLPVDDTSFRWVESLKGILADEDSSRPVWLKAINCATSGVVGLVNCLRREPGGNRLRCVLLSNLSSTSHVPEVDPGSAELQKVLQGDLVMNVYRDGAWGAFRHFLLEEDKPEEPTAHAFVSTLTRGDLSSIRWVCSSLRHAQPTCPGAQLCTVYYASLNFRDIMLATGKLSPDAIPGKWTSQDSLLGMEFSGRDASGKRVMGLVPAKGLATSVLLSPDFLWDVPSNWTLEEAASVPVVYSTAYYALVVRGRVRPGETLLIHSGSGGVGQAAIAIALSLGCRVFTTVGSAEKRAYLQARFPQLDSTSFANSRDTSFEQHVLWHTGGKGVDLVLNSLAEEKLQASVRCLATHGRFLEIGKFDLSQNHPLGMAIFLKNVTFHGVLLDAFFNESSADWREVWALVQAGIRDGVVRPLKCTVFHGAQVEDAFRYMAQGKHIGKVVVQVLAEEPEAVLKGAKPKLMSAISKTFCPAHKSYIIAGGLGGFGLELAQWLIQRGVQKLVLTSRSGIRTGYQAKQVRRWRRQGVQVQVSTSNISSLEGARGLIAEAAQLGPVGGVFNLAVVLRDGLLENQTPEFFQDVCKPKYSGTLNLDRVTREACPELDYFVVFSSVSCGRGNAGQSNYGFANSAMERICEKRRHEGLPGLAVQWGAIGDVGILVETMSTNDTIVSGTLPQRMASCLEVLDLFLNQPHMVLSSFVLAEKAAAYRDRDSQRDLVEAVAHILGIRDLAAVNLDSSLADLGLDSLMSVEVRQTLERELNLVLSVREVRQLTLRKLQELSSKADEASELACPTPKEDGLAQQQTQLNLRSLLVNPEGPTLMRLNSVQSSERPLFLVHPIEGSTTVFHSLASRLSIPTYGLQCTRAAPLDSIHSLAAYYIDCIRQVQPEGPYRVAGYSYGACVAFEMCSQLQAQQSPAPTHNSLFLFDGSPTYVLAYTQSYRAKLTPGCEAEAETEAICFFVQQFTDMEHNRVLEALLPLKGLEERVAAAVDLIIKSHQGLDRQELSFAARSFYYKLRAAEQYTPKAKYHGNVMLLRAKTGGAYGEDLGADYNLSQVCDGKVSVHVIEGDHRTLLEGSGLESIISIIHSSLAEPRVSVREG
Broad substrate specificity ATP-binding cassette transporter ABCG2 (Homo sapiens), sequence (Q9UNQ0 whole entry, looked up): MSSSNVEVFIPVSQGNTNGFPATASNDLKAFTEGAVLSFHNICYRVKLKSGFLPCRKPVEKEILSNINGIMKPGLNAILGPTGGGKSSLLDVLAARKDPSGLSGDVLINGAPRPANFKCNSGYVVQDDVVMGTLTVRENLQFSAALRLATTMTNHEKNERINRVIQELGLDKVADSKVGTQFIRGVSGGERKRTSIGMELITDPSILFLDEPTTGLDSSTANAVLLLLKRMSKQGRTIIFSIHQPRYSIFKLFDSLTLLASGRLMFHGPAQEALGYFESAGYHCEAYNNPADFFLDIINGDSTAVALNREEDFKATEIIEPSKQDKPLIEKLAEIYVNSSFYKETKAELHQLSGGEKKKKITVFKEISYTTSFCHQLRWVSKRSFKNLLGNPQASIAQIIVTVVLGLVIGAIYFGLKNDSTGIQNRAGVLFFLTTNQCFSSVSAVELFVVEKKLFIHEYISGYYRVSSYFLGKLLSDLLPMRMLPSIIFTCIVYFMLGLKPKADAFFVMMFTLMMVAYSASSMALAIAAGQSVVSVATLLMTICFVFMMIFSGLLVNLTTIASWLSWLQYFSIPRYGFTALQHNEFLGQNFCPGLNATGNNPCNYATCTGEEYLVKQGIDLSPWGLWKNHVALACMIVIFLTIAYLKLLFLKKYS

As to `COc1cc(-c2nc(NC(=O)c3cc4cc(C)cc(C)c4n3CC(=O)O)sc2CCC2CCCCC2)c(OC)cc1Cl`, the AC50 in [1] was 20.8 µM (active); in assay [5] it was 7.6 µM (active); in assay [6] it was 8.16 µM (active); in [8], 42.2 µM (active); in [9], 15.2 µM (active); in [10], 20.6 µM (active). In addition, the AC50 in [11] was 11.4 µM (active); in assay [12], 2.18 µM (active); in assay [14] it was 7.37 µM (active); in assay [15], 7.35 µM (active); in assay [16], 24.5 µM (active); in [17], 12 µM (active). Further, the call in assay [2], in assay [3], in assay [4], in assay [7] and in assay [13] was inactive.
As for `NCCO`, the compound was classed as inactive in assay [1], in assay [2], in assay [3], in assay [4], in [5] and in assay [6]. For the same compound, the call in assay [8], in [9], in [10], in assay [11], in [12] and in [13] was inactive. For the same compound, the result in assay [14], in assay [15], in assay [16] and in assay [17] was inactive. Besides, in assay [7], the concentration at half-maximal activity (AC50) was 50 µM (active).
For `OC[C@@H](O)[C@@H](O)[C@H](O)[C@H](O)CO`, the compound was classed as inactive in [1], in assay [2], in assay [3], in [4], in assay [5] and in [6]. The compound was called inactive in assay [7], in [8], in [9], in assay [10], in assay [11] and in assay [12]. Moreover, the compound was classed as inactive in assay [13], in assay [14], in assay [16] and in assay [17].
`CC(C)(C)c1cc(O)c(C(C)(C)C)cc1O`: the AC50 in [1] was 81.7 µM (active); in assay [2], 50 µM (active); in assay [5], 78.8 µM (active); in [6] it was 78.1 µM (active); in assay [18], 77.4 µM (active); in assay [8], 77.7 µM (active). In addition, the AC50 is 50 µM (active) in assay [9], 90.3 µM (active) in assay [11], 73.6 µM (active) in assay [13] and 85.9 µM (active) in [15]. The result in [3], in assay [4], in assay [10], in assay [12], in [16] and in [17] was inactive.
Consider `O=c1c(O)c(-c2ccc(O)c(O)c2)oc2cc(O)cc(O)c12`, for which the call in assay [1], in [2], in assay [4], in assay [5], in assay [18] and in assay [8] was inactive. In addition, the compound was classed as inactive in assay [9], in assay [10], in assay [12], in assay [13], in [15] and in [16]. Also, the call in [17] was inactive. The AC50 is 80 µM (active) in [6] and 0.634 µM (active) in assay [7].
Consider `CC(=O)OC/C=C(\C)CCC=C(C)C`, for which the outcome in assay [1], in assay [2], in assay [3], in assay [4], in assay [5] and in [6] was inactive. The call in [7], in assay [8], in assay [9], in assay [10], in assay [11] and in assay [12] was inactive. The compound was classed as inactive in [13], in assay [14], in assay [15], in assay [16] and in [17].
As for `C1CCC(SSC2CCCCC2)CC1`, the compound was called inactive in [1], in assay [2], in [4], in assay [19], in assay [5] and in assay [6]. Besides, the result in assay [8], in [9], in assay [10], in assay [11], in [12] and in [13] was inactive. Further, the call in assay [16] and in assay [17] was inactive. For the same compound, the AC50 in [7] is 50 µM (active).
